Common to all, as to conditions: concentration: 1 μM, replicates: in singlicate; n = 1
Test [1] has as its system T1, CTK.
T1 construct: gene MATK

In test [2] the test system is DAPK1.
In test [3] the test system is DAPK2.
Test [4] has as its system DAPK3.
Test [5] has as its system T2, DCAMKL1.
T2 construct: gene DCLK1

In test [6] the test system is T3, DCAMKL2.
T3 construct: gene DCLK2

The subject of test [7] is T4, DCAMKL3.
T4 construct: gene DCLK3

Test [8] has as its system DDR1.
In test [9] the test system is DDR2.
Test [10] has as its system T5, DLK.
T5 construct: gene MAP3K12

Test [11] concerns T6, DMPK2.
T6 construct: gene CDC42BPG

Test [12] deals with DMPK.
For test [13], the system named is T7, DRAK1.
T7 construct: gene STK17A

For test [14], the system named is T8, DRAK2.
T8 construct: gene STK17B

Test [15] has as its system DYRK1A.
For test [16], the system named is DYRK1B.
Test [17] has as its system DYRK2.
In test [18] the test system is EGFR.
Test [19] deals with EIF2AK1.
Test [20] concerns EPHA1.
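Note: KINOMEscan kinase panel screen.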

For `CC[C@@H]1CO[C@H](C(=O)Nc2ccccc2)CN1c1cc(-c2ccc3c(N)n[nH]c3c2)nc(NC)n1` [GSK2376236], the “%Inh” value turned out to be 0% in test [1]; 17% in test [2]; 37% in test [3]; 47% in test [4]; 2% in test [5]; 0% in [6]. In addition, the “%Inh” value is reported as 90% in test [7]; 0% in test [8]; 11% in [9]; 0% in test [10]; 5% in test [11]; 0% in test [12]. In addition, the “%Inh” value in [13] is 95.3%; in [14], 68%; in test [15] it was 1%; in [16] it was 0%; in test [17] it was 12%; in test [18], 71%. In addition, the entries for the “%Inh” value in test [19] and in test [20] were 0% and 3%, respectively.
As for `COc1ccc(CSc2nnc(-c3ccc4c(c3)CCO4)o2)cc1`, the “%Inh” value in test [1] is reported as 0%; in [2], 0%; in [3], 18%; in test [4], 0%; in test [5], 0%; in test [6], 0%. In addition, the “%Inh” value is on record as 0% in test [7]; 0% in test [8]; 15% in test [9]; 0% in test [10]; 0% in [11]; 0% in test [12]. For the same compound, the “%Inh” value is given as 0% in [13]; 3% in test [14]; 0% in test [15]; 35% in test [16]; 0% in [17]; 0% in test [18]. Further, the “%Inh” value in test [19] and in test [20] was 0% in each case.
Consider `COc1nccc(-c2c(-c3ccc(F)cc3)ncn2CCCN2CCOCC2)n1` [SB-282852], for which the “%Inh” value in test [1] is reported as 22%; in test [2], 5%; in test [3], 0%; in [4], 22%; in test [5], 35%; in test [6], 0%. Also, the “%Inh” value is given as 11% in test [7]; 0% in test [8]; 35% in test [9]; 18% in test [10]; 0% in test [11]; 8% in test [12]. In addition, the “%Inh” value turned out to be 0% in [13]; 0% in test [14]; 0% in [15]; 61% in [16]; 10% in test [17]; 8% in test [18]. Moreover, the figures for the “%Inh” value in [19] and in [20] were 8% and 0%, respectively.
With `Nc1nccc(-c2c(-c3ccc(F)cc3)ncn2C2CCN(Cc3ccccc3)CC2)n1` [SB-219980], the “%Inh” value turned out to be 11% in test [1]; 0% in test [2]; 0% in [3]; 0% in test [4]; 0% in [5]; 0% in test [6]. Besides, the “%Inh” value in test [7] is listed as 13%; in test [8] it was 86%; in [9], 74%; in [10] it was 0%; in [11] it was 52%; in test [12] it was 0%. Also, the “%Inh” value in test [13] is on record as 10%; in test [14], 14%; in test [15], 0%; in test [16] it was 0%; in [17] it was 14%; in test [18], 10%. For the same compound, the “%Inh” value in test [19] and in [20] was 0% in each case.
As for `NS(=O)(=O)c1cccc(N/C=C2\C(=O)Nc3ccc(S(=O)(=O)Cc4c(Cl)cccc4Cl)cc32)c1` [GSK398099], the “%Inh” value came to 0% in test [1]; 100% in test [2]; 1% in test [3]; 21% in [4]; 38% in test [5]; 10% in [6]. Moreover, the “%Inh” value was determined as 0% in test [7]; 0% in test [8]; 0% in test [9]; 52% in [10]; 18% in [11]; 0% in test [12]. The “%Inh” value stood at 0% in test [13]; 0% in test [14]; 29% in [15]; 14% in test [16]; 9% in test [17]; 24% in [18]. In addition, the figures for the “%Inh” value in test [19] and in test [20] were 0% and 12%, respectively.
Consider `O=C1NC(=O)C(c2ccc(Cl)cc2)=C1Nc1ccc(O)cc1` [SB-340867], for which the “%Inh” value in [1], in [2], in test [3], in [4], in test [5] and in [6] was 0% each time. The “%Inh” value in [7], in test [8], in [9], in [10], in test [11] and in test [12] was 0% in each case. In addition, the “%Inh” value in test [13] was found to be 0%; in test [14], 0%; in test [15] it was 1%; in test [16] it was 0%; in test [17], 0%; in test [18], 5%. Also, the entries for the “%Inh” value in test [19] and in test [20] were 0% and 16%, respectively.
On to `O=C(Nc1n[nH]c2nc(-c3cccs3)c(Br)cc12)C1CC1` [SB-735297], for which the “%Inh” value in test [1] came out at 13%; in test [2], 0%; in test [3], 0%; in test [4], 0%; in [5], 0%; in [6], 0%. The “%Inh” value in test [7], in test [8], in [9], in [10], in [11] and in test [12] was 0% each time. Besides, the “%Inh” value is on record as 25% in test [13]; 0% in test [14]; 13% in test [15]; 0% in test [16]; 26% in [17]; 0% in [18]. Also, the “%Inh” value is 0% in test [19] and 21% in test [20].
For `COc1ccc(Nc2nccc(N3CCC(NC(=O)c4cc5ccccc5s4)C3)n2)cc1` (stereo not drawn) [GSK1379738], the “%Inh” value in [1] is reported as 0%; in [2], 0%; in [3], 0%; in test [4], 25%; in test [5], 14%; in test [6] it was 0%. For the same compound, the “%Inh” value is recorded as 0% in [7]; 80% in test [8]; 23% in [9]; 28% in test [10]; 7% in [11]; 0% in test [12]. Moreover, the “%Inh” value was 0% in test [13]; 0% in [14]; 15% in [15]; 0% in test [16]; 0% in test [17]; 0% in [18]. In addition, the “%Inh” value in test [19] was determined as 0%; in [20], 17%.
For `Cc1ccc(NC(=O)Nc2ccc(Cl)c(C(F)(F)F)c2)cc1-c1ccc(C(=O)Nc2ccncc2)cc1` [GSK1398470], the “%Inh” value in test [1] is 0%; in test [2] it was 8%; in test [3] it was 21%; in [4], 0%; in test [5], 0%; in test [6] it was 11%. Also, the “%Inh” value in test [7] is given as 5%; in test [8], 97.3%; in [9] it was 63%; in [10], 0%; in [11], 12%; in test [12], 0%. Besides, the “%Inh” value in test [13] worked out at 0%; in test [14], 0%; in [15] it was 12%; in test [16], 19%; in test [17], 29%; in [18] it was 25%. In addition, the “%Inh” value is reported as 78% in test [19] and 6% in [20].

(Values after paper PMC5540273 (PLoS ONE, 2017).)
